Measurements: PubChem BioAssay (NCI)
About 79,000 compounds went through this panel and 15% of them were active in at least one assay; those are over-represented in the sample as a whole. Values without a mark were called inactive. The source made the active and inactive calls. Cut-off read from the data, not from the text of the source: active = growth inhibition above about 70%; inactive = the rest.

Key:
[1] = NCI Yeast Anticancer Drug Screen. Data for the rad50 strain (AID 155);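 note: 0% = growth of vehicle-only cultures of the same strain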; conditions: S. cerevisiae rad50 strain growth inhibition; at 50.0 µM; active compounds read high
Summary of the method: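 Vehicle-treated cultures provide the reference for the growth inhibition reported for compound-exposed, repair-deficient yeast.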

[2] = NCI Yeast Anticancer Drug Screen. Data for the mec2-1 strain (AID 157); conditions: S. cerevisiae mec2-1 strain, at 50.0 µM, active compounds read high
Summary of the method: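 Growth inhibition is read against vehicle-treated controls after compound exposure of the mec2-1 yeast strain, which is defective in DNA damage repair or cell cycle control.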

[3] = NCI Yeast Anticancer Drug Screen. Data for the sgs1 mgt1 strain (AID 161);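 note: 0% = growth of cultures given vehicle only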; conditions: S. cerevisiae sgs1 mgt1 strain, at 50.0 µM, active compounds read high
Summary of the method: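 This yeast growth screen uses a strain with defined DNA-repair lesions; compound-treated growth is compared with vehicle-treated growth.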

[4] = NCI Yeast Anticancer Drug Screen. Data for the cln2 rad14 strain (AID 165);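 note: 0% = growth equal to vehicle treated cultures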; conditions: S. cerevisiae cln2 rad14 strain, at 50.0 µM, active compounds read high
Summary of the method: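 Growth inhibition, relative to vehicle-treated controls, is the read-out. The test organism is a yeast strain with defined genetic alterations, cln2 rad14.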

[5] = NCI Yeast Anticancer Drug Screen. Data for the bub3 strain (AID 167); conditions: S. cerevisiae bub3 mutant strain, at 50.0 µM, active compounds read high
Summary of the method: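 Mutant yeast screening strain plus compound; vehicle-treated cultures serve as the 0% inhibition reference.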

[6] = NCI Yeast Anticancer Drug Screen. Data for the mlh1 rad18 strain (AID 175); conditions: S. cerevisiae mlh1 rad18 strain growth inhibition; at 50.0 µM; active compounds read high
Summary of the method: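 Cells of a genetically altered yeast strain, deficient in DNA damage repair, were treated with compound. Their growth was then compared with that of vehicle-treated cultures to give inhibition.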

SMILES	growth inhibition [1]	growth inhibition [2]	growth inhibition [3]	growth inhibition [4]	growth inhibition [5]	growth inhibition [6]
Nc1c(Cl)c(Cl)nc(C(=O)O)c1Cl	16%	9%	7.05%	3.8%	21.5%	24.2%
Nc1ccc(N)cc1	10.9%	25.8%	-23.7%	-7.4%	-5.9%	-1%
O.O.[Cl][Pt+2][Cl].[NH-]CC[NH-]	23.6%	10.7%	-2.15%	41.5%	16%	9.85%
O=C1NC(=S)N/C1=C/c1ccccc1O	12.3%	6.65%	-27.6%	-14.8%	-27.7%	-42.4%
O=[As](c1ccccc1Br)(c1ccccc1Br)c1ccccc1Br	70%	19.2%	58.7%	13.4%	22.2%	20.9%
O=C1NC(=O)C(=Cc2ccccn2)C(=O)N1	-0.95%	-25%	-0.45%	18.6%	-6.4%	2.3%
c1ccc(-c2cc(-c3ccccc3)c(OOc3c(-c4ccccc4)cc(-c4ccccc4)cc3-c3ccccc3)c(-c3ccccc3)c2)cc1	-6.7%	-0.7%	-0.95%	-27.9%	-10%	16.6%
COc1ccc(O)c2c(=O)c3c(OC)cc4c(c3oc12)[C@@H]1C=CO[C@@H]1O4	16.6%	-29.6%	17.5%	-2.9%	-9.65%	9.2%
COC1CC2C=CC3C4OC2(/C(C)=C/C(C)C(C(C)O)OC1=O)C3C(O)C(C)C4OC(=O)c1ccc[nH]1 (stereo unspecified)	14.7%	6.35%	13.3%	10.7%	-2.85%	14.1%
CC1(C)N=C(N)N=C(N)N1c1ccc(OCCOc2ccc(S(=O)(=O)F)cc2)cc1	-11.1%	-14.4%	-2.05%	-59.4%	-10.7%	-18.4%
O=C(Nc1c(Cl)cc([N+](=O)[O-])cc1Cl)C(=O)C1C(=O)NC(=S)NC1=O	11.9%	-28.4%	-12.1%	7.65%	10.6%	-5.9%
O[C@H](c1ccccc1)[C@@H](c1ccccc1)N1CCCCC1	-9.85%	-11.9%	-3.65%	-28%	41.9%	-11.6%
S=C(N=Nc1ccccc1)NNc1ccccc1.[Cu+2]	-17.4%	-28.8%	-30%	1.8%	5.75%	-15.2%
O=C(CC(=O)C(F)(F)F)c1cccs1.O=C(CC(=O)C(F)(F)F)c1cccs1.O=C(CC(=O)C(F)(F)F)c1cccs1.[Tb]	-5%	20.6%	24.6%	-27.5%	-1.5%	28.2%
Cn1cc([N+](=O)[O-])c([N+](=O)[O-])c1	-3.8%	2.5%	-11.6%	-74.8%	-6.3%	0.85%
O=NN1CCCNCC1	-4.2%	-14.9%	-4.65%	-42.4%	15.4%	4.25%
CC(C)c1ccc(CCN)cc1	6.25%	3.5%	-19.8%	-0.2%	5.65%	-6.1%
[CH3][Sb]([CH3])([CH3])([I])[I]	20.4%	-14.1%	0.15%	-12.7%	-0.2%	1.25%
ClCc1cccnc1	16.9%	-2.35%	5.25%	18.1%	3.6%	31.7%
COC(=O)C1=CO[C@@H](C)[C@@H]2CN3CCc4c([nH]c5cc(OC)ccc45)[C@@H]3C[C@H]12	-0.2%	-28.9%	-11.1%	-2.9%	-27%	-19.2%
COc1ccc(C(O)(C(=O)OCCSC)c2ccc(OC)cc2)cc1	-5.1%	2.85%	-2.6%	-21.5%	9%	0.1%

SMILES	growth inhibition [1]	growth inhibition [2]	growth inhibition [3]	growth inhibition [4]	growth inhibition [5]	growth inhibition [6]
CCOP(=O)(OCC)/C(C#N)=C/c1cccc(OC)c1	57.5%	46.7%	45.6%	16.9%	30.8%	63%
CC(CO)[N+](=O)[O-] (stereo unspecified)	0.75%	1.15%	-5.05%	-15.2%	1.5%	1%
NC1Cc2cc(O)ccc2C1=O (stereo unspecified)	-5.95%	22.2%	-3.35%	20.2%	22.8%	0.7%
CC(Oc1ccc([N+](=O)[O-])cc1Cl)C(=O)Nc1ccc(S(=O)(=O)F)cc1 (stereo unspecified)	-12.8%	-14.4%	-9.4%	4%	0.2%	-12.6%
O=C1CCCN1CC#CCN1CCCC1	-13.8%	-20.9%	16.9%	3.3%	8.55%	6.2%
CN1C2CCC1C(O)C(c1ccccc1)C2 (stereo unspecified)	6.15%	9.25%	-0.05%	-11.8%	0.45%	-0.6%
O=C(Cl)c1ccc[nH]1	-0.95%	-13.9%	-13.7%	21.1%	-25.6%	-0.15%
[CH3][Hg][O]C(C)=O	99.5% (active)	99.9% (active)	99.7% (active)	99.5% (active)	99.7% (active)	99.7% (active)
S=P(N1CCCCC1)(N1CCCCC1)N1CCCCC1	-6.95%	-6.8%	-3.15%	-17.8%	-4.2%	-7.1%
c1cc[c]([Ge]([c]2ccccc2)[c]2ccccc2)cc1	23.1%	-3.8%	3.05%	20.3%	-5.15%	14.4%
CCC(C)c1ccc(O)cc1 (stereo unspecified)	3.5%	-2.9%	-5.95%	-16.1%	-5%	-4.65%
C=C(CC(=O)O)C(=O)O	-2.25%	2.8%	-3.85%	6.2%	6.05%	4.9%
CCOC(=O)/C=C/CP(=O)(OCC)OCC	7.9%	-11.5%	15.2%	11.3%	9.55%	18.2%
ClCCCN1CCN(CCCl)CC1	-11.6%	-10.1%	-1.75%	3.2%	-13.8%	-21.5%
COc1cc(C=Nc2ccc(C(=O)O)c(O)c2)ccc1N(CCCl)CCCl	60.8%	15.1%	65.2%	41%	-3.95%	48.8%
CN(C)c1ccccc1	0.35%	42.1%	5.35%	-7.4%	3.1%	2.65%
CC1CCC2C(C)C(=O)OC3OC4(C)CCC1C32OO4 (stereo unspecified)	-7.55%	4.2%	-8.05%	27.8%	18.2%	2.7%
CNP(=S)(Oc1cc(Cl)c(Cl)cc1Cl)N1CCN(c2ccc(Cl)cc2)CC1 (stereo unspecified)	-0.5%	2%	4.35%	-0.9%	-2.9%	16.4%
CC(=O)c1c(O)c(C)c(O)c(Cc2c(O)c3c(c(C(=O)/C=C/c4ccccc4)c2O)OC(C)(C)C=C3)c1O	23.9%	29.8%	49.1%	17.7%	39.8%	14.5%
C[C@]12CC[C@H]3[C@@H](CCC4=CC(=O)CC[C@@]43C)[C@]1(O)CC[C@]2(O)C(=O)CO	11.2%	-12.6%	-30.4%	-2.05%	-17.3%	-9.1%
